These results are taken from PubChem BioAssay (Tox21).

The structures appear in SMILES notation. Where “and” joins values, the source holds several entries; their conditions need not be identical. Equal values may be shown once. Inconclusive results are not listed. The source holds several records for some structures; these can differ, active in one and inactive in another. Calls of active or inactive are those of the source. Unless noted, calls follow the shape of the dose curve; as a rule, active = well fitted curve in the direction sought with a large enough effect in the repeat runs; inconclusive = weak or mixed curves; inactive = no such curve, though single readings can be large; an effect the other way counts as inactive or inconclusive.

Assay [1] is described as follows: qHTS assay to identify small molecule antagonists of the thyroid receptor (TR) signaling pathway (AID 743065). Also: nearly all actives have a fitted effect of over 55% in size. Also: potency is read from the fitted curve at half-maximal effect. In outline:
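GH3.TRE-Luc rat pituitary cells (two TREs driving luciferase) were dosed with compound, then stimulated with 1 nM T3 (final) for 23.5 h at 37 C. ONE-Glo luminescence was the read-out, with CellTiter-Fluor fluorescence as the cytotoxicity counter-screen.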
In general terms: In qHTS, concentration-response curves come from the screen itself.

Assay [2] relates to thyroid hormone receptor (rat, GH3 cells). The assay is described as follows: qHTS assay to identify small molecule agonists of the thyroid receptor (TR) signaling pathway (AID 743066; calls by dose curve).
Assay [3] deals with Estrogen receptor (Homo sapiens) (UniProt P03372). The assay can be described thus: qHTS assay to identify small molecule antagonists of the estrogen receptor alpha (ER-alpha) signaling pathway (AID 743069; active = well fitted curve in the direction sought with a large enough effect in the signal ratio in the repeat runs, not every such curve was filed as active; the % refers to the signal ratio). In outline: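 In this cell-based reporter format, GripTite HEK293 cells harbouring ER-alpha-UAS-bla were grown overnight with 2% charcoal-stripped FBS, dosed with DMSO-dissolved compounds, then challenged with 17beta-estradiol. After 18 hr at 37C, beta-lactamase activity was detected by FRET fluorescence.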
Sequence of Estrogen receptor (Homo sapiens) (P03372 whole entry, looked up): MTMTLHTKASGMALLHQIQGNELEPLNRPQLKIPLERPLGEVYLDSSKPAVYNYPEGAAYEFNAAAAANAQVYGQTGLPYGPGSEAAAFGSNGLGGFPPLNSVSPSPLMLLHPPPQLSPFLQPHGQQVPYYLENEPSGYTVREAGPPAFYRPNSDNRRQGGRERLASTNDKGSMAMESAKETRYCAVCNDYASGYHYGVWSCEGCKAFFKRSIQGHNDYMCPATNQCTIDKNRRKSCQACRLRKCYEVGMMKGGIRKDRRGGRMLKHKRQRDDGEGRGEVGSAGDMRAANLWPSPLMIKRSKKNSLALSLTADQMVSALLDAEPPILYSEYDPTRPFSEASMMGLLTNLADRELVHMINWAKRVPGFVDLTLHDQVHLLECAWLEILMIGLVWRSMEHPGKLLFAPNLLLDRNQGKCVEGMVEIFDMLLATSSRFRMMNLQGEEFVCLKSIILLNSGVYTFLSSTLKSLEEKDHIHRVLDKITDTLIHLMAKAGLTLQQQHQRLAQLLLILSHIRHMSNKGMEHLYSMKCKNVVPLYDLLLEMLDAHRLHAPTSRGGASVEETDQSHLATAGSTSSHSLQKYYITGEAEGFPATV

The nature of assay [4]: qHTS assay to identify small molecule antagonists of the estrogen receptor alpha (ER-alpha) signaling pathway - cell viability counter screen (AID 743074; calls by dose curve; also: nearly all actives have a fitted effect of over 45% in size).
For assay [5], the target named is Estrogen receptor (Homo sapiens) (UniProt P03372). The assay is described as follows: qHTS assay to identify small molecule agonists of the estrogen receptor alpha (ER-alpha) signaling pathway (AID 743075; calls by dose curve).
The target is the same in assay [6]. The assay can be described thus: qHTS assay to identify small molecule agonists of the estrogen receptor alpha (ER-alpha) signaling pathway using the BG1 cell line (AID 743079). Also: nearly all actives have a fitted effect of over 20% in size. Also: potency is read from the fitted curve at half-maximal effect.
Assay [7] is described as follows: qHTS assay to identify small molecule antagonists of the estrogen receptor alpha (ER-alpha) signaling pathway using the BG1 cell line (AID 743080; calls by dose curve;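 also: BG1 cells stimulated with 17beta-estradiol alongside compound; series mostly up to about 70 µM; nearly all actives have a fitted effect of over 25% in size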). The gist of the method:
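Luciferase inhibition measured with ONE-Glo after 30 min at RT in BG1Luc4E2 cells given test compounds and 17beta-estradiol for 21.5 h at 37 C; CellTiter-Fluor viability read in the same wells beforehand.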

Assay [8] is described as follows: qHTS assay to identify small molecule antagonists of the estrogen receptor alpha (ER-alpha) signaling pathway using the BG1 cell line - cell viability counter screen (AID 743081).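 Also: compound given together with 17beta-estradiol as the ER stimulus; series mostly up to about 70 µM; nearly all actives have a fitted effect of over 45% in size.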
The target of another assay is Aromatase (Homo sapiens) (UniProt P11511). The assay can be described thus: qHTS assay to identify aromatase inhibitors (AID 743083). Also: series mostly up to about 70 µM; nearly all actives have a fitted effect of over 55% in size.
Sequence of Aromatase (Homo sapiens) (P11511 whole entry, looked up): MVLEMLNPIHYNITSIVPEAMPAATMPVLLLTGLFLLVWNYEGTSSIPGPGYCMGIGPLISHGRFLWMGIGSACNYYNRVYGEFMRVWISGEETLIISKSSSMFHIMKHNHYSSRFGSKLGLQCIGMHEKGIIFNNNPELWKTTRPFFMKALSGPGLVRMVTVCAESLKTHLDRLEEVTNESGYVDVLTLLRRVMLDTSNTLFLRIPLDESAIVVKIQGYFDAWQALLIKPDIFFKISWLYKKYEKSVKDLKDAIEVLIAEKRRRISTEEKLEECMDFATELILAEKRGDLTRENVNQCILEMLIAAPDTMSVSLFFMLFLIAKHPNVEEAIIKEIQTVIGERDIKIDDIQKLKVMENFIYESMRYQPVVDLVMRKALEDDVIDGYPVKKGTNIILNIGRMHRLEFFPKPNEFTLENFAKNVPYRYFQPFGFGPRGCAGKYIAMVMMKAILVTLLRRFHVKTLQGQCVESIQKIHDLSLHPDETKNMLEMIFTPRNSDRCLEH
The nature of assay [9]: qHTS assay to identify aromatase inhibitors - cell viability counter screen (AID 743084).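 Also: cells stimulated with testosterone during compound exposure; nearly all actives have a fitted effect of over 55% in size.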
For assay [10], the target named is Aryl hydrocarbon receptor (Homo sapiens) (UniProt P35869). The assay is described as follows: qHTS assay to identify small molecule that activate the aryl hydrocarbon receptor (AhR) signaling pathway (AID 743085). Also: nearly all actives have a fitted effect of over 15% in size. Also: potency is read from the fitted curve at half-maximal effect.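 As to activation: HG2L7.5c1 human HepG2 liver cells with stably integrated DRE-driven firefly reporter; series mostly up to about 70 µM.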 In outline: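 Steps: seed HepG2-AhR-luc cells; allow 5 h at 37C; pin-transfer test compound or vehicle; incubate 24 h at 37C; add viability dye (30 min, 37C) and read fluorescence; add luciferase substrate (30 min, RT) and read luminescence.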
Sequence of Aryl hydrocarbon receptor (Homo sapiens) (P35869 whole entry, looked up): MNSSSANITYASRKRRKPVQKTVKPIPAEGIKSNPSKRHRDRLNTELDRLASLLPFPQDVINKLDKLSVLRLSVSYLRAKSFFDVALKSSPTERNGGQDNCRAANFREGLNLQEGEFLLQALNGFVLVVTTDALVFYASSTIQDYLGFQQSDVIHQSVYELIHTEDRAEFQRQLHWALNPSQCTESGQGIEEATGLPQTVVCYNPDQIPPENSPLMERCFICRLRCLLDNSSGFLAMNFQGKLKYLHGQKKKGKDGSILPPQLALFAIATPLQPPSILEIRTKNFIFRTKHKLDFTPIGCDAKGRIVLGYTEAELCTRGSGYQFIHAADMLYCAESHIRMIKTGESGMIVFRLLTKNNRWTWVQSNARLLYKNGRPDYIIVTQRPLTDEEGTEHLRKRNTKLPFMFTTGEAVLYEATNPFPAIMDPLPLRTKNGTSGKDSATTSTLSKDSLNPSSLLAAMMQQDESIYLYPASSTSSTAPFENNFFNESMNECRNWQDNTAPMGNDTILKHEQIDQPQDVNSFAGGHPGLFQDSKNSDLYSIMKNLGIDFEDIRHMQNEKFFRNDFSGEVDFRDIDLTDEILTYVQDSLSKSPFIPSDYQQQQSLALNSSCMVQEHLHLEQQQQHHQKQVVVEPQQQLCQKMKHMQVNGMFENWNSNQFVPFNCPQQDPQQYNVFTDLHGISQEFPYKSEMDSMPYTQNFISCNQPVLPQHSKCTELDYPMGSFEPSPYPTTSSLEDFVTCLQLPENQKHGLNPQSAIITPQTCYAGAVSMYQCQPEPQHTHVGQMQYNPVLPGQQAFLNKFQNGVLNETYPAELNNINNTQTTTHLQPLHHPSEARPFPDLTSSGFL

Assay [11] in a line: qHTS assay to identify small molecule that activate the aryl hydrocarbon receptor (AhR) signaling pathway - cell viability counter screen (AID 743086).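 Also: HepG2 liver cells carrying the AhR DRE luciferase reporter; series mostly up to about 70 µM; nearly all actives have a fitted effect of over 45% in size.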 The gist of the method: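 HepG2-AhR-luc (HG2L7.5c1) cells, 4000/well, treated 24 h at 37 C with compound; viability measured as CellTiter-Fluor fluorescence after 30 min in the same wells as the luciferase read.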
A short description of assay [12]: qHTS assay for small molecule agonists of the antioxidant response element (ARE) signaling pathway (AID 743202; active = well fitted activation curve with a large enough effect in the signal ratio in the repeat runs, not every such curve was filed as active; the % refers to the signal ratio; also: potency is read from the fitted curve at half-maximal effect). In outline:
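HepG2 ARE-bla cells; 16 h treatment at 37 C; FRET-based beta-lactamase fluorescence read after 2 h substrate incubation at room temperature.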

A short description of assay [13]: qHTS assay for small molecule agonists of the antioxidant response element (ARE) signaling pathway - cell viability counter screen (AID 743203; calls by dose curve; also: nearly all actives have a fitted effect of over 55% in size). In outline:
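Parallel cytotoxicity read-out for the ARE-bla screen: HepG2 reporter cells, 16 hrs with compounds, then CellTiter-Glo luminescence.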

A short description of assay [14]: qHTS assay for small molecule activators of the heat shock response signaling pathway - cell viability counter screen (AID 743209). Also: nearly all actives have a fitted effect of over 50% in size. The gist of the method: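 To flag cytotoxic compounds, HSE-bla HeLa cells plated at 1500 cells/well were dosed for 5 h at 37 C, followed by the reporter FRET read and then CellTiter-Glo, with luminescence recorded 30 min after reagent addition.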

The target of assay [15] is Peroxisome proliferator-activated receptor gamma (Homo sapiens) (UniProt P37231). The assay can be described thus: qHTS assay to identify small molecule agonists of the peroxisome proliferator-activated receptor gamma (PPARg) signaling pathway (AID 743094; active = well fitted activation curve with a large enough effect in the signal ratio in the repeat runs, not every such curve was filed as active; the % refers to the signal ratio). The gist of the method:
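Fluorescence-based beta-lactamase readout in HEK293H PPARg UAS-bla cells after 17 h compound exposure (37C) and 1 h B/G FRET substrate incubation at room temperature.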

The nature of assay [16]: qHTS assay to identify small molecule antagonists of the peroxisome proliferator-activated receptor gamma (PPARg) signaling pathway - cell viability counter screen (AID 743194). Also: nearly all actives have a fitted effect of over 55% in size. The gist of the method: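 Cytotoxicity counter screen in PPARg-bla HEK293H cells, same wells as reporter assay. Compounds plus 50 nM rosiglitazone (final) for 17 h at 37 C, then viability read by CellTiter-Glo luminescence.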

Assay [17] in a line: qHTS assay for small molecule activators of the heat shock response signaling pathway (AID 743210; active = well fitted activation curve with a large enough effect in the signal ratio in the repeat runs, with a control signal flat, not every such curve was filed as active; the % refers to the signal ratio;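 also: HeLa cells with beta-lactamase reporter driven by heat shock elements; series mostly up to about 63 µM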). In outline: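 Following overnight attachment, HSE-bla HeLa cells received test compounds for 5 h at 37 C; beta-lactamase activity was then detected via FRET substrate fluorescence.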
Assay [18] addresses Peroxisome proliferator-activated receptor gamma (Homo sapiens) (UniProt P37231). The assay can be described thus: qHTS assay to identify small molecule antagonists of the peroxisome proliferator-activated receptor gamma (PPARg) signaling pathway (AID 743191; calls by dose curve; also: series mostly up to about 63 µM; nearly all actives have a fitted effect of over 30% in size). In outline: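 GeneBLAzer PPARg UAS-bla HEK293H cells, 5 h post-plating, exposed to compounds 17 h at 37C. LiveBLAzer B/G FRET substrate added for 1 h at room temperature; beta-lactamase reporter read by fluorescence intensity.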

Sequence of Peroxisome proliferator-activated receptor gamma (Homo sapiens) (P37231 whole entry, looked up): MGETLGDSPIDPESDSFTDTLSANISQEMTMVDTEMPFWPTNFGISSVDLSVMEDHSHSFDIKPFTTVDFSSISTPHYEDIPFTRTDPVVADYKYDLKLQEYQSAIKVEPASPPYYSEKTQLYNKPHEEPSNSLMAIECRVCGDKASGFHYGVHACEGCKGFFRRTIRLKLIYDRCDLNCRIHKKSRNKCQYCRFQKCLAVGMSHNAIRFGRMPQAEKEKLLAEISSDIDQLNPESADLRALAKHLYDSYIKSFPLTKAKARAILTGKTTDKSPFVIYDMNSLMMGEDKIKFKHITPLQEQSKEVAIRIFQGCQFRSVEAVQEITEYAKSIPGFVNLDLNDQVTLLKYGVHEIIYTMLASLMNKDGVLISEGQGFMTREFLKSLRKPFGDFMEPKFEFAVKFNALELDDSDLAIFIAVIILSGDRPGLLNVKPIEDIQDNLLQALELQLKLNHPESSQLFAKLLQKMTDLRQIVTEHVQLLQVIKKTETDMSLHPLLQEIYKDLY

Consider `CC1(C)CO[C@@H](CC(=O)O)CN1`, for which the Potency entry (in assay [1]; in [5]; in assay [6]; in assay [8]; with Aromatase (Homo sapiens); in assay [9]) was “inactive” each time. Moreover, the Potency entry in assay [10], in [11], in assay [12] and in [13] was “inactive” each time. Besides, the molecule was called inactive in assay [2], in [3], in [4], in assay [7] and in [14].

Consider `OC(CCN1CCCCC1)(c1ccccc1)C1CC2C=CC1C2` (stereo not given), for which the Potency in [1] was 26.6 µM (active) and 23.7 µM (active). In addition, the outcome in [2], in assay [3], in assay [4], in assay [7], in assay [15] and in assay [16] was inactive. The result in assay [14] and in [17] was inactive. The Potency entry (in [5]; in assay [6]; in the assay with Aromatase (Homo sapiens); in assay [9]; in assay [10]; in assay [11]) was “inactive” throughout. The Potency entry in assay [13] is “inactive”.

Regarding `NC(=O)Nc1ccccc1`, the Potency entry (in [1]; in assay [5]; in assay [6]; in [8]; in the assay with Aromatase (Homo sapiens); in assay [9]) was “inactive” each time. Also, the Potency entry in [10], in assay [11], in assay [12] and in assay [13] was “inactive” throughout. Also, the result in assay [2], in assay [3], in [4], in assay [14] and in assay [17] was inactive.

For `CCCC(=O)O[C@]1(C(=O)CO)CC[C@H]2[C@@H]3CCC4=CC(=O)CC[C@]4(C)[C@H]3[C@@H](O)C[C@@]21C`, the Potency result (in assay [1]; in assay [8]; with Aromatase (Homo sapiens); in [9]; in assay [10]; in assay [11]) was “inactive” each time. Also, the Potency entry in [18] and in assay [13] was “inactive” throughout. For the same molecule, the result in assay [2], in [4], in assay [15], in assay [16], in assay [14] and in [17] was inactive.

`CC(=O)Nc1c(I)cc(I)c(C(=O)O)c1I`: the Potency result (in assay [1]; in assay [5]; in assay [6]; in [8]; in the assay with Aromatase (Homo sapiens); in assay [9]) was “inactive” in each case. In addition, the Potency result in assay [10], in assay [11] and in assay [12] was “inactive” each time. For the same molecule, the molecule was classed as inactive in assay [2], in assay [4], in assay [7], in assay [16], in assay [14] and in assay [17].

As to `CCC(C)C1CCCCC1=O` (stereo not given), the Potency entry (in [1]; in [5]; in assay [6]; in assay [8]; in the assay with Aromatase (Homo sapiens); in assay [9]) was “inactive” throughout. In addition, the Potency result in assay [10], in assay [11] and in assay [12] was “inactive” in each case. The result in assay [2], in [3], in assay [4], in assay [7], in assay [14] and in [17] was inactive.

With `CC(C)(c1ccc(O)cc1)c1ccc(O)cc1`, the Potency in assay [1] was 61.1 µM (active); in assay [10] it was 32.2 µM (active); in assay [12], 27 µM (active) and 17.5 µM (active). The call in assay [2], in assay [4], in assay [7], in assay [14] and in [17] was inactive. Further, the Potency entry (in assay [8]; in the assay with Aromatase (Homo sapiens); in assay [9]; in [11]; in assay [13]) was “inactive” in each case.

With `CCOC(=O)Nc1ccc(NCc2ccc(F)cc2)nc1N`, the Potency result in assay [1], in [5], in assay [8], in [9], in [11] and in assay [18] was “inactive” throughout. The Potency result in [12] was “inactive”. Also, the molecule was called inactive in assay [2], in assay [3], in [4], in assay [15], in [16] and in assay [14]. Further, the molecule was classed as inactive in assay [17]. Also, the Potency in [6] is 3.35 µM (active) and inactive.

For the molecule `CC(=O)OC/C=C(\C)CC/C=C(\C)CCC=C(C)C`, the Potency result (in assay [1]; in [5]; in assay [6]; in [8]; with Aromatase (Homo sapiens); in assay [9]) was “inactive” in each case. Further, the Potency result in assay [11] and in assay [18] was “inactive” each time. Besides, the molecule was called inactive in assay [2], in assay [3], in [4], in [15], in assay [16] and in [14].

As for `O=C(CCCN1CCN(c2ccccn2)CC1)c1ccc(F)cc1`, the Potency result (in [1]; in assay [8]; in the assay with Aromatase (Homo sapiens); in [9]; in [10]; in assay [11]) was “inactive” throughout. Besides, the Potency result in assay [18] and in assay [13] was “inactive” throughout. Besides, the call in [2], in assay [4], in [15], in assay [16], in [14] and in [17] was inactive.

`CC/C=C\CC/C=C/C(OCC)OCC`: the molecule was classed as inactive in [2] and in assay [14]. In addition, the Potency result in assay [8], in assay [11] and in assay [13] was “inactive” in each case.

Consider `NS(=O)(=O)c1cc(C(=O)NN2C[C@H]3[C@H]4CCC(C4)[C@H]3C2)ccc1Cl`, for which the outcome in assay [16], in [14] and in assay [17] was inactive. For the same molecule, the Potency result in assay [12] and in assay [13] was “inactive” in each case.

Turning to `COC(=O)c1c(Cl)c(Cl)c(C(=O)OC)c(Cl)c1Cl`, the result in assay [2], in assay [4], in [16], in assay [14] and in assay [17] was inactive. The Potency entry (in assay [5]; in assay [6]; in assay [8]; with Aromatase (Homo sapiens); in [9]; in [11]) was “inactive” throughout. For the same molecule, the Potency result in [18] and in [13] was “inactive” in each case. Further, in [10], the Potency result is “inactive and 48.6 µM (active)”.
